Several values for one entry are separate records, joined by “and”; a condition that tells them apart may be missing. Equal values may be shown once. Records with an inconclusive call do not appear. Activity calls are given as the source filed them. Unless noted, the call rests on the fitted dose curve; in most records, active means well fitted curve in the direction sought with a large enough effect; inconclusive means small, poorly fitted or top-dose-only effect, or another doubt; inactive means no such curve, though single readings can be large; an effect the other way counts as inactive or inconclusive.
Tests used:
[1] = biological target: Cytochrome P450 2C9 (Homo sapiens) (UniProt P11712); experiment: qHTS Assay for Inhibitors and Substrates of Cytochrome P450 2C9 (AID 883); further: potency means the concentration at half of the fitted maximal effect; nearly all actives have a fitted effect of over 60% in size
Outline: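 CYP2C9 deoxyluciferin hydroxylation, 37C, 60 min with NADPH regeneration; 10nM enzyme, 100uM Luciferin-H (KM). Glo detection reagent stopped reaction; luminescence normalized to sulphaphenazole (57uM) full inhibition.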

[2] = biological target: Cytochrome P450 3A4 (Homo sapiens) (UniProt P08684); experiment: qHTS Assay for Inhibitors and Substrates of Cytochrome P450 3A4 (AID 884); further: potency means the concentration at half of the fitted maximal effect; nearly all actives have a fitted effect of over 50% in size
Sequence of Cytochrome P450 3A4 (Homo sapiens) (P08684 whole entry, looked up): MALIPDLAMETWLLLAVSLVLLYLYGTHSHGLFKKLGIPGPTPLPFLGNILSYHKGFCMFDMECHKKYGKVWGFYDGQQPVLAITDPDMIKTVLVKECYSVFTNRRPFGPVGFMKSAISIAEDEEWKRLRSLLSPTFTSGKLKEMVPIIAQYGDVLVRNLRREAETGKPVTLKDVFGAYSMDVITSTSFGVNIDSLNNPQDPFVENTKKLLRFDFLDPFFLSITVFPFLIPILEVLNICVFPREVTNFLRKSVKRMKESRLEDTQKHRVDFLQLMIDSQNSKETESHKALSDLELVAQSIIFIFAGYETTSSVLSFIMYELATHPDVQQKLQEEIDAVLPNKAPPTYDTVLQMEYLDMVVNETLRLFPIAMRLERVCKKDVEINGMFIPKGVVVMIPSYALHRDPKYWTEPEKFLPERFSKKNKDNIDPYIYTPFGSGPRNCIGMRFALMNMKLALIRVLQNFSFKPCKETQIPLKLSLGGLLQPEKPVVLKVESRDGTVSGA
Outline: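 20 nM human CYP3A4 with 25 uM Luciferin-PPXE (at KM) in 200 mM KPO4, preincubated 10 min with compound; NADPH regeneration started a 60 min RT reaction. Luciferin detected by luminescence, normalized to 57 uM ketoconazole as full inhibition.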

[3] = biological target: Cytochrome P450 3A4 (Homo sapiens) (UniProt P08684); experiment: qHTS Assay for Activators of Cytochrome P450 3A4 (AID 885); further: nearly all actives have a fitted effect of over 65% in size
Outline: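 Human CYP3A4 (20 nM) with Luciferin-PPXE at 25 uM (its KM) in 200 mM KPO4; 10 min compound preincubation, then NADPH regeneration and 60 min reaction at RT. Luciferin read by luminescence; normalized to 57 uM ketoconazole full inhibition.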

[4] = biological target: Cytochrome P450 2D6 (Homo sapiens) (UniProt P10635); experiment: qHTS Assay for Inhibitors and Substrates of Cytochrome P450 2D6 (AID 891); further: potency means the concentration at half of the fitted maximal effect; nearly all actives have a fitted effect of over 60% in size
Sequence of Cytochrome P450 2D6 (Homo sapiens) (P10635 whole entry, looked up): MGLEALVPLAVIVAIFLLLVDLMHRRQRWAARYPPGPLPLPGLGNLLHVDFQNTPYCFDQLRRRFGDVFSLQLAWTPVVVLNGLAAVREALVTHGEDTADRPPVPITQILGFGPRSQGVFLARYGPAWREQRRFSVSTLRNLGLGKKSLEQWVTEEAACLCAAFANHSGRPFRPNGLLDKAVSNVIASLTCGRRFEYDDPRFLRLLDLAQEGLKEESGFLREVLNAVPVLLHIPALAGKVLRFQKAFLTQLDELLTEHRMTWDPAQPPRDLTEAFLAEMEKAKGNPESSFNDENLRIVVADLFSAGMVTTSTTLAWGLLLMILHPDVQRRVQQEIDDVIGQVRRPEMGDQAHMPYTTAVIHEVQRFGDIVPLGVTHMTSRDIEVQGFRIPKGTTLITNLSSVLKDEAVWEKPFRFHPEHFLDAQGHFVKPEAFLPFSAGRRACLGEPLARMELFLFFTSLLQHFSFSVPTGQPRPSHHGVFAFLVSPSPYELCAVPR
Outline: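 Human CYP2D6 (5 nM) with 30 uM Luciferin-ME EGE (at Km) in 100 mM KPO4, compound preincubated 10 min, then NADPH regeneration system for 60 min at room temperature. Luciferin read by luminescence; normalized to 1.43 uM quinidine.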

[5] = biological target: Cytochrome P450 2C19 (Homo sapiens) (UniProt P33261); experiment: qHTS Assay for Inhibitors and Substrates of Cytochrome P450 2C19 (AID 899); further: potency means the concentration at half of the fitted maximal effect; nearly all actives have a fitted effect of over 60% in size
Outline: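 In 50mM KPO4, the reaction held 5nM enzyme and KM-level (10uM) Luciferin-H EGE; it ran 60 min at 37C after NADPH regeneration and a 10 min compound preincubation. Luminescence values were scaled to 57uM ketoconazole as complete inhibition.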

[6] = qHTS Assay for Identification of Small Molecule Antagonists for Thrombopoietin (TPO) Signaling Pathway (AID 918); details: TPO-dependent cell signaling reporter, antagonist mode; further: potency means the concentration at half of the fitted maximal effect; nearly all actives have a fitted effect of over 60% in size
Outline: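 Murine Ba/F3 cells expressing human TPO receptor and a Glycoprotein IIb promoter-luciferase reporter, IL-3-starved overnight, treated with compound plus TPO at EC50 (26 pM final). After 24 h at 37 C, luminescence read to detect inhibitors.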

[7] = biological target: Alpha-galactosidase (Coffea arabica) (UniProt Q42656); experiment: Counterscreen for Glucocerebrosidase Inhibitors: qHTS Assay for Coffee Bean alpha-Galactosidase at pH 4.5 (AID 957)
Sequence of Alpha-galactosidase (Coffea arabica) (Q42656 whole entry, looked up): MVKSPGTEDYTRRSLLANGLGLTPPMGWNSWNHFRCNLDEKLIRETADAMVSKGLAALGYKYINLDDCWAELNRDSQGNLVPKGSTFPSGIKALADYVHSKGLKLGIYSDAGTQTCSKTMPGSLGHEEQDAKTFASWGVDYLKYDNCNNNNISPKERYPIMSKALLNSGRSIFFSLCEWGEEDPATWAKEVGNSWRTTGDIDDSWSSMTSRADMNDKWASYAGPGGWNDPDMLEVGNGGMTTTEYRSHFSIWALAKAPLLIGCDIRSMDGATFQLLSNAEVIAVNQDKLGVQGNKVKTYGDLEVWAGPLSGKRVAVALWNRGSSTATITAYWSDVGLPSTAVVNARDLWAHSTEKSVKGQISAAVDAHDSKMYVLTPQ
Outline: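 Coffee bean enzyme (2 nM) with 80 uM 4-methylumbelliferyl alpha-D-galactopyranoside in 50 mM citric acid, 0.005% Tween-20, pH 4.5, 20 min at room temperature; compounds 0.7 nM–77 uM. Stopped at pH 10, fluorescence 365/440 nm; AC50 from Hill fits.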

[8] = biological target: Alpha-galactosidase (Coffea arabica) (UniProt Q42656); experiment: Counterscreen for Glucocerebrosidase Inhibitors: qHTS Assay for Coffee Bean alpha-Galactosidase at pH 5.9 (AID 998)
Outline: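 Green coffee bean enzyme (2 nM final) was incubated with compounds (0.7 nM–77 uM) and 4-methylumbelliferyl alpha-D-galactopyranoside (80 uM) in citrate buffer pH 5.9, 20 min at room temperature. High-pH stop; fluorescence 365/440 nm; AC50 from Hill fits.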

[9] = biological target: DNA repair nuclease/redox regulator APEX1 (Homo sapiens) (UniProt P27695); experiment: qHTS Validation Assay for Inhibitors of the Human Apurinic/apyrimidinic Endonuclease 1 (APE1) (AID 1705; further: potency means the concentration at half of the fitted maximal effect)
Outline: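 Substrate: 50 nM final fluorophore/quencher THF-abasic duplex. Enzyme preincubated with compounds 15 min, RT. Progress derived from fluorescence difference, third minus first kinetic read.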

[10] = Counterscreen for APE1 Inhibitors: Fluorescent Dye Displacement Validation Assay (AID 1707); further: potency means the concentration at half of the fitted maximal effect
Outline: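 Thiazole Orange (250 nM) bound to 50 nM TAMRA-labelled dsDNA with tetrahydrofuran abasic site; displacement by DNA-binding compounds lowers fluorescence. Buffer 50 mM Tris-HCl pH 7.5, 50 mM NaCl, 2 mM MgCl2, 0.01% Tween-20; endpoint read at 480/540 nm.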

[11] = qHTS for differential inhibitors of proliferation of Plasmodium falciparum line 7G8 (AID 1815);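 further: potency means the concentration at half of the fitted maximal effect; parasite growth measured after three days of incubation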
[12] = qHTS for differential inhibitors of proliferation of Plasmodium falciparum line W2 (AID 1883); details: Potency: Plasmodium falciparum W2 proliferation inhibition;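 further: potency means the concentration at half of the fitted maximal effect; parasites grown with compound for 72 h before lysis and staining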
[13] = Validation screen for inhibitors of Lassa infection (AID 463096; calls by dose curve)
[14] = biological target: DNA polymerase III PolC-type (Bacillus subtilis (strain 168)) (UniProt P13267); experiment: qHTS Validation Assay for the Inhibitors of DNA Replication in Gram-Positive Bacteria (AID 485295); further: potency means the concentration at half of the fitted maximal effect
Sequence of DNA polymerase III PolC-type (Bacillus subtilis (strain 168)) (P13267 whole entry, looked up): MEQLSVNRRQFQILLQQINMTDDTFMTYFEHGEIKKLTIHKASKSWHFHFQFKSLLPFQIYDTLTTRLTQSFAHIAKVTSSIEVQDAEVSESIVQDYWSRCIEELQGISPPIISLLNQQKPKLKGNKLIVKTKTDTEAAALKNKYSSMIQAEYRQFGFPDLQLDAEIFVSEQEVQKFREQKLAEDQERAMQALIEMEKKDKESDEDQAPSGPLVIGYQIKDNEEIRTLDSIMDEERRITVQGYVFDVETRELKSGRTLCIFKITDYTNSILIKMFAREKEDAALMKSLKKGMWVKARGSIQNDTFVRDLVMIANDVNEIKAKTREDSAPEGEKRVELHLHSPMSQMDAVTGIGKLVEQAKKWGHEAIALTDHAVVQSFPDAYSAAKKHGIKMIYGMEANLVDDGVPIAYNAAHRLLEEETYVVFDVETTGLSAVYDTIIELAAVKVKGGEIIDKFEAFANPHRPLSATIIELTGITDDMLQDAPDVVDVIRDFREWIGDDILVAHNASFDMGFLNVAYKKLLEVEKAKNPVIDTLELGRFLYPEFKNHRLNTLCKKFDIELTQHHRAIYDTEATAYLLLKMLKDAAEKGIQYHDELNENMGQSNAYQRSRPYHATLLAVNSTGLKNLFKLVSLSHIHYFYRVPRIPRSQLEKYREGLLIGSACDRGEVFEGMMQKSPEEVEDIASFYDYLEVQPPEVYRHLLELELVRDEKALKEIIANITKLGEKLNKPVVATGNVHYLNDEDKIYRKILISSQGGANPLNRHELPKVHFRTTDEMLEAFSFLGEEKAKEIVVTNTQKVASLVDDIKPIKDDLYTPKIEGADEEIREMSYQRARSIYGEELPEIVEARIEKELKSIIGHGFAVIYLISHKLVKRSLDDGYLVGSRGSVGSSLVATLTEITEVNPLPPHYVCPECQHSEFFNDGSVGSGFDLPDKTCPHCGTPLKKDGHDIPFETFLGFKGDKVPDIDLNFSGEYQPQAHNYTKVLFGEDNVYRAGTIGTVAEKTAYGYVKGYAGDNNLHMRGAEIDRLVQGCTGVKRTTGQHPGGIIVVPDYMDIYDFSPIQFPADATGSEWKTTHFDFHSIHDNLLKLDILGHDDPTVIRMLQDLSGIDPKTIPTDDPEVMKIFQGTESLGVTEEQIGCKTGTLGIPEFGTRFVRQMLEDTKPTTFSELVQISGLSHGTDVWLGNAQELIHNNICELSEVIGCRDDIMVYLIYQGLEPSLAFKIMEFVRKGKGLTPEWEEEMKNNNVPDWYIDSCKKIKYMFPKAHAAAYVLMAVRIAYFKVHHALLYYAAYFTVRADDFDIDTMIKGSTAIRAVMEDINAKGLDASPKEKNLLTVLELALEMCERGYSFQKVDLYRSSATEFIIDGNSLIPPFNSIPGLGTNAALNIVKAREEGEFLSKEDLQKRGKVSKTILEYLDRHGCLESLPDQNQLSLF
Outline: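 Inhibition of DNA synthesis by the reconstituted PolC holoenzyme, monitored through PicoGreen staining of dsDNA formed from ssM13Gori, dNTPs and NTPs, with compound preincubation and room-temperature reaction.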

[15] = biological target: M-phase phosphoprotein 8 (Homo sapiens) (UniProt Q99549); experiment: qHTS Validation Assay for Inhibitors for MPP8 Chromodomain Interactions with Methylated Histone Tails (AID 488949); further: potency means the concentration at half of the fitted maximal effect; nearly all actives have a fitted effect of over 55% in size
Outline: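 Chemiluminescent proximity assay: histidine-tag capture via nickel acceptor beads, biotin peptide via streptavidin donor beads. Protein and peptide each at 50 nM, pH 7.4, with 30 min incubations at room temperature for complex formation, compound exposure and bead binding.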

[16] = Inducers of the Endoplasmic Reticulum Stress Response (ERSR) in human glioma: Validation (AID 504836)
Outline: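 Stably transfected U87-MG human glioma cells carrying a GRP78-based luminescent sensor were seeded at 1000 cells/well, pin-dosed with compounds and incubated 16 h. Luciferase reagent was then added, and end-point luminescence was read after 10 min at room temperature.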

[17] = qHTS assay for small molecule agonists of retinoid X receptor alpha signaling (AID 588544; calls by dose curve); details: HEK293T RXRa-UAS-bla, beta-lactamase reporter, 18 h; 530 nm emission
[18] = biological target: Retinoic acid receptor RXR-alpha (Homo sapiens) (UniProt P19793); experiment: as above
Sequence of Retinoic acid receptor RXR-alpha (Homo sapiens) (P19793 whole entry, looked up): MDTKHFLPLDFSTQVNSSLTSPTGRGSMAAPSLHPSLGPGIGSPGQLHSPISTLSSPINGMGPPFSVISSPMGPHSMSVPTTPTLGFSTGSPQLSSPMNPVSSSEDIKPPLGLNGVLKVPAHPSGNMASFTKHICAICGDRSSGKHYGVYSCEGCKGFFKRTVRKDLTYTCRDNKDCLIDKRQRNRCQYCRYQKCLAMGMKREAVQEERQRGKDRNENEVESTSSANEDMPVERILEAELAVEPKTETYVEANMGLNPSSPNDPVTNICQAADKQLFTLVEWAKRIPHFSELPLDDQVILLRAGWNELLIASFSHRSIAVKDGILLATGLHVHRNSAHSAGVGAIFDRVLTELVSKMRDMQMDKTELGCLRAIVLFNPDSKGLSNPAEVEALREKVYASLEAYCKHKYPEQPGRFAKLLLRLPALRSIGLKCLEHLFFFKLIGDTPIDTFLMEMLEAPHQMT

[19] = biological target: Voltage-gated inwardly rectifying potassium channel KCNH2 (Homo sapiens) (UniProt Q12809); experiment: qHTS Assay for Small Molecule Inhibitors of the Human hERG Channel Activity (AID 588834);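 further: top concentration of the series differs between compounds; lower thallium flux fluorescence means stronger hERG block; nearly all actives have a fitted effect of over 50% in size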
Sequence of Voltage-gated inwardly rectifying potassium channel KCNH2 (Homo sapiens) (Q12809 whole entry, looked up): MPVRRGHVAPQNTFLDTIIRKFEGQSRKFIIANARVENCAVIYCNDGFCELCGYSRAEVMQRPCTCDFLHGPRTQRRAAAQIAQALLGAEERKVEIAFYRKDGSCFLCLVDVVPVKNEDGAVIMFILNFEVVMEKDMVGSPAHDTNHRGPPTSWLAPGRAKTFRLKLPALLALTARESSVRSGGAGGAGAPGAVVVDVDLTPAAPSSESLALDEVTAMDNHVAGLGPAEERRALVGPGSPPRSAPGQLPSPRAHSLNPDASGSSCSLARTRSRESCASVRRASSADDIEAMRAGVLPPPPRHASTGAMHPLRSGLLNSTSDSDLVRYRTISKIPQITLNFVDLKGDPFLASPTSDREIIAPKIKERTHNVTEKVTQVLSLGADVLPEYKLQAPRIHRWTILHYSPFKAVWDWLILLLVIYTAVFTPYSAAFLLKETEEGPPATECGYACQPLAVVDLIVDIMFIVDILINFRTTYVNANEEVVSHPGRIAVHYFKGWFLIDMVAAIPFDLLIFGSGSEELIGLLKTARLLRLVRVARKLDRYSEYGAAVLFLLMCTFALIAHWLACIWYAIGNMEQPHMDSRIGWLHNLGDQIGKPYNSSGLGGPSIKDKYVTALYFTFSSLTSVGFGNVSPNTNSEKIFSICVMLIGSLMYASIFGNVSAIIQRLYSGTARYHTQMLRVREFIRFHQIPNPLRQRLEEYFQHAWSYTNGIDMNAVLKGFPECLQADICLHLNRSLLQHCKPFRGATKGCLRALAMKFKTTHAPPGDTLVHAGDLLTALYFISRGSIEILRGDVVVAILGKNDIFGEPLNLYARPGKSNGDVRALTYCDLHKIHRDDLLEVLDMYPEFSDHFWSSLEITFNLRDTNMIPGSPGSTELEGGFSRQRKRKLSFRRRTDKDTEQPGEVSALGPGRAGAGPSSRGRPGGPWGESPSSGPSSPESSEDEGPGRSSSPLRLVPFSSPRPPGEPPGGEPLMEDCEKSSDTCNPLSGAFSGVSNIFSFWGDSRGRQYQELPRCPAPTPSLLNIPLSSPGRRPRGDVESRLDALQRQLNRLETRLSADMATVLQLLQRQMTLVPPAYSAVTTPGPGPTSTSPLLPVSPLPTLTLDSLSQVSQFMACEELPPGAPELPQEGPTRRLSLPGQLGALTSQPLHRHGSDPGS
Outline: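 Blockade is seen as reduced FluxOR thallium-flux fluorescence in U2OS cells expressing hERG from a BacMam construct, in Opti-MEM with 2% FCS. Concentration-response data fitted to the Hill equation for AC50.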

[20] = qHTS assay for small molecule agonists of the antioxidant response element (ARE) signaling pathway (AID 651741; active means well fitted activation curve with a large enough effect in the signal ratio; the % refers to the signal ratio; further: potency means the concentration at half of the fitted maximal effect)
Outline: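 Compounds in DMSO are pinned onto HepG2 ARE-bla cells (2,000/well) that were preincubated 5 h; plates stay 16 h at 37 C, then beta-lactamase activity is detected with LiveBLAzer B/G substrate by fluorescence.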

[21] = qHTS assay for small molecule activators of the p53 signaling pathway (AID 651743; active means well fitted activation curve with a large enough effect in the signal ratio, not every such curve was filed as active; the % refers to the signal ratio; further: potency means the concentration at half of the fitted maximal effect); details: HCT-116 p53RE-bla, beta-lactamase FRET ratio, 16 h; activation: stronger effect = higher value
Outline: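 Cell-based beta-lactamase reporter (p53 response elements, HCT-116 background). After a 5-hour preincubation, cells received compound for 16 hours at 37 C; substrate development ran 2 hours at room temperature.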

[22] = qHTS assay for small molecule disruptors of the mitochondrial membrane potential - 1 hr assay (AID 651754; calls by dose curve; further: potency means the concentration at half of the fitted maximal effect; nearly all actives have a fitted effect of over 35% in size)
Outline: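 HepG2 cells, attached overnight, were exposed to compound for 1 hr at 37C, then stained 30 min with a potentiometric dye. Ratio of red aggregate (590nm) to green monomer (535nm) fluorescence reports membrane potential; collapse shifts signal toward green.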

[23] = qHTS assay for small molecule disruptors of the mitochondrial membrane potential - 5 hr assay (AID 651755; calls by dose curve; further: potency means the concentration at half of the fitted maximal effect; nearly all actives have a fitted effect of over 40% in size)
Outline: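 HepG2 cells, attached overnight at 37C, were exposed to compound or DMSO for 5 hr at 37C, 5% CO2. Mito-MPS dye was then added for 30 min, and fluorescence read at 490/535 nm (monomers) and 540/590 nm (aggregates).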

[24] = qHTS assay to identify small molecules that stimulate interleukin-8 (IL-8) secretion (AID 651758; active means well fitted activation curve with a large enough effect in the signal ratio; the % refers to the signal ratio; further: potency means the concentration at half of the fitted maximal effect)
Outline: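 THP-1, 2000 cells/well; cpd 16 h, 37 C; add cryptate + XL665 anti-IL-8 Abs; RT 1-3 h; TR-FRET read.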

[25] = qHTS assay for environmental chemicals that activate the Aryl hydrocarbon Receptor (AhR) signaling pathway (AID 651777); details: 1A2-DRE human hepatoma cells, luciferase, 24 h; activation: stronger effect = higher value; further: potency means the concentration at half of the fitted maximal effect; nearly all actives have a fitted effect of over 15% in size
Outline: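 Induction of CYP1A2 transcription through AhR is detected by luciferase in 1A2-DRE hepatoma cells. Compounds or DMSO act for 24 hr at 37 C before a 30 min One-Glo step at room temperature.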

[26] = biological target: Nuclear receptor ROR-gamma (Homo sapiens) (UniProt P51449); experiment: qHTS assay for small molecule antagonists of the retinoid-related orphan receptor gamma (ROR-gamma) signaling pathway (AID 651802)
Outline: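 CHO cells with TET-inducible ROR-gamma and RORE-luciferase reporter, dosed then doxycycline-induced. After 16 h at 37C, One-Glo luminescence read; decreased signal indicates antagonism.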

[27] = biological target: Arylsulfatase A (Homo sapiens) (UniProt P15289); experiment: qHTS screen for enhancers of Arylsulfatase A (ASA1): LOPAC Validation Assay (AID 720538)
Outline: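 Cell-based enhancement test: residual ASA activity in SV40-transformed I179S patient fibroblasts is measured by pNCS turnover (0.5mM final, 14h, room temperature) following 48h compound incubation; higher fluorescence indicates activation.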

[28] = qHTS profiling of the MIPE4 collection as inhibitors of Plasmodium falciparum (3D7) proliferation (AID 743344; call rule not given here); details: P. falciparum 3D7 in erythrocytes, SYBR Green DNA fluorescence, 72 h; at 28.5 µM (top of the series) unless noted
Outline: (§1)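 Erythrocytes infected with P. falciparum (0.3% parasitemia, 2.5% hematocrit) incubated with compounds 72 h at 37 C, 5% CO2. Lysis with saponin/Triton buffer containing SYBR Green I, overnight at room temperature in the dark; DNA fluorescence (485/535 nm) normalised to 0.29 uM artemisinin and DMSO.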

[29] = qHTS profiling of the MIPE4 collection as inhibitors of Plasmodium falciparum (DD2) proliferation (Rep 2) (AID 743346; call rule not given here); details: P. falciparum Dd2 in erythrocytes, SYBR Green DNA, 72 h; at 28.5 µM (top of the series) unless noted
Outline: as §1

[30] = qHTS for Inhibitors of the Functional Ribonucleoprotein Complex (vRNP) of Lassa (LASV) Arenavirus: LASV Primary Screen - GLuc reporter signal (AID 1347082; calls by dose curve; tested in HEK293 reporter line; further: nearly all actives have a fitted effect of over 60% in size)
[31] = qHTS for Inhibitors of the Functional Ribonucleoprotein Complex (vRNP) of Lassa (LASV) Arenavirus: Viability assay - alamar blue signal for LASV Primary Screen (AID 1347083; calls by dose curve; tested in HEK293 reporter line; further: nearly all actives have a fitted effect of over 80% in size)
[32] = qHTS for Inhibitors of the Functional Ribonucleoprotein Complex (vRNP) of Lymphocytic Choriomeningitis Arenaviruses (LCMV): Viability assay - alamar blue signal for LCMV Primary Screen (AID 1347085; calls by dose curve; tested in HEK293 reporter line; further: nearly all actives have a fitted effect of over 80% in size)
[33] = biological target: Nucleoprotein (Lymphocytic choriomeningitis virus (strain Armstrong)) (UniProt P09992); experiment: qHTS for Inhibitors of the Functional Ribonucleoprotein Complex (vRNP) of Lymphocytic Choriomeningitis Arenaviruses (LCMV): LCMV Primary Screen - GLuc reporter signal (AID 1347086; calls by dose curve; further: nearly all actives have a fitted effect of over 70% in size)
Sequence of Nucleoprotein (Lymphocytic choriomeningitis virus (strain Armstrong)) (P09992 whole entry, looked up): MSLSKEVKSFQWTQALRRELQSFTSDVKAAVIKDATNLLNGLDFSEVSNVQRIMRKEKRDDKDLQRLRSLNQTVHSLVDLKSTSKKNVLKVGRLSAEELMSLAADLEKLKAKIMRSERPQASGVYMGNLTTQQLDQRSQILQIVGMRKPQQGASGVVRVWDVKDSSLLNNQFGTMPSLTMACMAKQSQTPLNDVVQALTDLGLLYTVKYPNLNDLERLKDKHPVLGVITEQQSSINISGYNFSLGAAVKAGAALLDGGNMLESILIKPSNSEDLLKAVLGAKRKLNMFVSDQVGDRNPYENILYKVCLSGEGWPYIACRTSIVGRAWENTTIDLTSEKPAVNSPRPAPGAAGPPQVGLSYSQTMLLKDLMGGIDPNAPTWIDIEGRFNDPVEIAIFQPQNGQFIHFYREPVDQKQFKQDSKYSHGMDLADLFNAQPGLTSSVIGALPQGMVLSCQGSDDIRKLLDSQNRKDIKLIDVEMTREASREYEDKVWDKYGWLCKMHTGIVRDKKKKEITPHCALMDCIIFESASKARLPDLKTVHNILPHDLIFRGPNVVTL

[34] = Cytotoxicity counterscreen for inhibitors of SARS-CoV-2 cell entry (AID 1645845; calls by dose curve; further: nearly all actives have a fitted effect of over 50% in size)
Outline: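 Expi293F/hACE2 cells seeded overnight; cpd pin-transferred in DMSO, 1 h preincubation, + media, 48 h 37 C 5% CO2; ATPLite 1step luminescence; normalized to cells and no cells.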

[35] = Primary qHTS to identify inhibitors of SARS-CoV-2 cell entry (AID 1645846; calls by dose curve; further: nearly all actives have a fitted effect of over 45% in size); details: activity change, negative = inhibition: at 57.1 µM (top of the series) unless noted
Outline: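 Using luciferase-reporting pseudoviruses carrying Wuhan-Hu-1 spike, the screen tracks entry into stably ACE2-expressing cells over 48 hr. Activity is expressed relative to spike particles versus particles lacking any fusion protein.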

CRL-7250 = normal cell line; experiment: qHTS assay to identify novel small-molecules to repurpose for Merkel cell carcinoma treatment (AID 1296009); details: MCC and control cell lines, CellTiter-Glo viability, 72 h; series mostly up to 92 µM; further: nearly all actives have a fitted effect of over 60% in size
Outline: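 qHTS format: cells treated with library compounds in DMSO across 8 (NPC) or 11 (MIPE) concentrations. Readout after 72 hr at 37 degree celsius was CellTiter-Glo luminescence.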

Cc1cc(O)c2c(c1)C(=O)c1cc(O)cc(O)c1C2=O
active: Potency [1] 7.94 µM | Potency [2] 10 µM | Potency [4] 12.6 µM | Potency [5] 7.94 µM | Potency [6] 12.6 µM | Potency [9] 35.5 µM | Potency [10] 28.2 µM | Potency [11] 11.2 µM | Potency [12] 14.1 µM | Potency [14] 23.8 µM | Potency [15] 10.6 µM | Potency [20] 9.69 µM and 18.8 µM | Potency [21] 15.8 µM and 22.4 µM | Potency [22] 2.98 µM | Potency [23] 3.76 µM | Potency [24] 66.8 µM | Potency [25] 44.7 µM | Potency [26] 42.2 µM
inactive: Potency [3] | outcome [7] | outcome [8] | Potency [13] | outcome [16] | outcome [18] | Potency [19] | Potency [27] | Potency [30] | Potency [31] | Potency [32] | Potency [33] | Potency [34] | Potency (CRL-7250)
21.4%: max response [17]
76.8%: parasite growth, % of DMSO control [28]
3.76%: activity change, negative = inhibition [35]
66.9%: parasite growth, % of control (lower = inhibition) [29]
